Reference: PubChem BioAssay AID1053117 (Broad Institute, 2014)
Measured potencies and affinities stand elsewhere. Activity calls are given as the source filed them.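 Rule for the calls: active = compounds lowering cell ATP signal with a fitted half-effect dose at most twice the top valid dose; inconclusive = flat curve with 30 to 70% signal loss, or bad fit; inactive = wrong direction, flat within 30%, or weaker than limit.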

assay: HEK293 cell cytotoxicity, dose response, cytotoxicity control, cherry-picks, set 5 (AID 1053117); settings: HEK293T viability, CellTiter-Glo ATP luminescence, 72 h; series mostly up to 26 µM; activity change, negative = cytotoxicity: at the top concentration;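 note: more negative means greater loss of ATP signal and more cytotoxicity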

| SMILES | activity change, negative = cytotoxicity |
| --- | --- |
| COC(=O)C[C@@H]1CC[C@H]2[C@H](COc3ccc(NC(=O)Cc4cccs4)cc3C(=O)N2C)O1 | -4.95% [at 23.5 µM] (inactive) |
| COC(=O)C[C@H]1CC[C@H]2[C@H](COc3ccc(NC(=O)Cc4cccs4)cc3C(=O)N2C)O1 | -8.78% (inactive) |
| Cc1ccc(N(CC(=O)NCc2ccco2)S(=O)(=O)c2ccccc2)cc1 | -15.5% (inactive) |
| CCc1nc2c(OCCc3cccc(OC)c3)cccn2c1N(C)C(=O)c1ccc(C)cc1 | -22.9% (inactive) |
| O=C(Nc1nc(-c2ccncc2)cs1)C1COc2ccccc2O1 (stereo not given) | -1.23% (inactive) |
| O=C(Nc1ccccc1F)N1C[C@H]2[C@@H](c3ccccc31)[C@@H](CO)N2C(=O)C1CC1 | -7.36% (inactive) |
| CC(C)(C)[S@@](=O)N1Cc2cc(C(=O)NCc3ccccc3F)nc(-c3cccc(-c4cncnc4)c3)c2[C@H]1CCO | -17.1% (inactive) |
| O=C(NCCS(=O)(=O)N1CCN(c2ccc(F)cc2)CC1)c1ccc(Br)o1 | -14.8% (inactive) |
| Nc1nc(-c2cc3c(cc2Cl)OCCO3)cs1 | -9.84% (inactive) |
| Cc1cc(C)c(S(=O)(=O)Nn2cnnc2)c(C)c1 | -20.2% (inactive) |
| C[C@H](O)C#Cc1ccc2c(c1)O[C@@H](CN(C)C)[C@H](C)CN([C@H](C)CO)S2(=O)=O | -11.2% (inactive) |
| CN1c2ccc(-c3ccccc3)cc2[C@H]2[C@H](CCN2C(=O)CN2CCOCC2)[C@H]1CO | 0.716% [at 23.5 µM] (inactive) |
| CN(C)c1ccc(-c2ccnc3c2CC(C)(C(=O)NCC2CC2)O3)cc1 (stereo not given) | -18.8% (inactive) |
| OC(CNC1CCCc2ccccc21)COc1c(Cl)cccc1Cl (stereo not given) | -9.22% (inactive) |
| Cc1ccccc1S(=O)(=O)N1CC[C@H]2[C@H](CO)Nc3ccc(-c4ccc(C#N)cc4)cc3[C@H]21 | -16.2% (inactive) |
